Data on 31 compounds can be found in PubChem BioAssay (Tox21).

Assay [1] is described as follows: qHTS assay to identify small molecule antagonists of the glucocorticoid receptor (GR) signaling pathway - cell viability counter screen (AID 720693). Also: nearly all actives have a fitted effect of over 55% in size. In general terms: In qHTS, concentration-response curves come from the screen itself.
The nature of assay [2]: qHTS assay for identifying genotoxic compounds that show differential cytotoxicity against isogenic chicken DT40 cell lines with known DNA damage response pathways - wild type cell line (AID 743012). Also: nearly all actives have a fitted effect of over 60% in size. Also: potency is read from the fitted curve at half-maximal effect. The method, boiled down: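 Viability by ATP luminescence (CellTiter-Glo, 30 min RT) after 40 h compound treatment at 37 C/5% CO2, using 300 parental DNA repair-proficient DT40 cells per well.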

Assay [3] in a line: qHTS assay for identifying genotoxic compounds that show differential cytotoxicity against isogenic chicken DT40 cell lines with known DNA damage response pathways - Rev3 mutant cell line (AID 743014). Also: nearly all actives have a fitted effect of over 55% in size. Also: potency is read from the fitted curve at half-maximal effect.
Assay [4] can be described thus: qHTS assay for identifying genotoxic compounds that show differential cytotoxicity against isogenic chicken DT40 cell lines with known DNA damage response pathways - Rad54/Ku70 mutant cell line (AID 743015). Also: nearly all actives have a fitted effect of over 60% in size. Also: potency is read from the fitted curve at half-maximal effect.
The nature of assay [5]: qHTS assay to identify small molecule antagonists of the androgen receptor (AR) signaling pathway - cell viability counter screen (AID 743033; also: nearly all actives have a fitted effect of over 45% in size).
Assay [6] is described as follows: qHTS assay to identify small molecule antagonists of the androgen receptor (AR) signaling pathway using the MDA cell line - cell viability counter screen (AID 743041; also: nearly all actives have a fitted effect of over 45% in size; also: potency is read from the fitted curve at half-maximal effect). The method, boiled down:
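Cytotoxicity counter screen: MDA-kb2 AR-luc cells, compound + R1881, 16 h, 37C, 0% CO2; CellTiter-Fluor added at 15.5 h, fluorescence read after 30 min.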

Structures are written as SMILES. Where “and” joins values, the source holds several entries; their conditions need not be identical. Identical values can stand only once. Results filed as inconclusive are left out. Where a structure was tested more than once in an assay, its records may differ in their call. Calls of active or inactive are those of the source. Calls follow the shape of the dose curve; as a rule, active = well fitted curve in the direction sought with a large enough effect in the repeat runs; inconclusive = weak or mixed curves; inactive = no such curve, though single readings can be large; an effect the other way counts as inactive or inconclusive.
% is scaled to controls: 0 for no effect and ±100 for the full control effect.

As to `CCOC(=O)c1ccc(O)cc1`, the Potency entry in assay [1], in assay [2], in assay [3], in assay [4], in assay [5] and in assay [6] was “inactive” in each case.
For `CCCCC(=O)O`, the Potency entry in assay [1], in assay [2], in assay [3], in assay [4], in assay [5] and in assay [6] was “inactive” throughout.
For `COCN(COC)c1nc(N(COC)COC)nc(N(COC)COC)n1`, the Potency result in assay [1], in assay [2], in assay [3], in assay [4], in assay [5] and in assay [6] was “inactive” in each case.
On to `COc1c2ccoc2cc2oc(=O)ccc12`, for which the Potency entry in assay [1], in assay [2], in assay [3], in assay [4], in assay [5] and in assay [6] was “inactive” throughout.
In the case of `C=CC(=O)NCOCCCC`, the Potency entry in assay [1], in assay [2], in assay [3], in assay [4], in assay [5] and in assay [6] was “inactive” in each case.
As to `O=C1C(N(CO)C(=O)NCO)N(CO)C(=O)N1CO` (configuration not stated), the Potency result in assay [1], in assay [2], in assay [3], in assay [4], in assay [5] and in assay [6] was “inactive” throughout.
For `O=C(NCC1CCCCN1)c1cc(OCC(F)(F)F)ccc1OCC(F)(F)F` (configuration not stated), the Potency entry in assay [1], in assay [5] and in assay [6] was “inactive” throughout. The Potency in assay [2] was 29.8 µM (active) and inactive.
Turning to `COc1ccc2cc3[n+](cc2c1OC)CCc1cc2c(cc1-3)OCO2`, the Potency entry in assay [1] is “inactive”. The Potency in assay [2] was 2.37 µM (active) and 4.36 µM (active); in assay [3], 3.35 µM (active) and 3.09 µM (active); in assay [4], 4.22 µM (active) and 5.49 µM (active); in assay [6] it was 22.1 µM (active) and 7.75 µM (active).
Take `OB(O)O`: the Potency result in assay [1], in assay [2], in assay [3], in assay [4], in assay [5] and in assay [6] was “inactive” each time.
Turning to `OCC(CO)(CO)CO`, the Potency result in assay [1], in assay [2], in assay [3], in assay [4], in assay [5] and in assay [6] was “inactive” in each case.
Take `O=C(O)Cc1c[nH]c2ccccc12`: the Potency result in assay [1], in assay [2], in assay [3], in assay [4], in assay [5] and in assay [6] was “inactive” throughout.
Turning to `O=C1OC(=O)c2c(Cl)c(Cl)c(Cl)c(Cl)c21`, the Potency entry in assay [1], in assay [2], in assay [3], in assay [4], in assay [5] and in assay [6] was “inactive” in each case.
Consider `Nc1cccc(C(F)(F)F)c1`, for which the Potency result in assay [1], in assay [2], in assay [3], in assay [4], in assay [5] and in assay [6] was “inactive” each time.
Regarding `CCn1cc(C(=O)O)c(=O)c2cc3c(cc21)OCO3`, the Potency entry in assay [1], in assay [2], in assay [3], in assay [4], in assay [5] and in assay [6] was “inactive” in each case.
For `CC(=O)Nc1ccc(CC(=O)O)cc1`, the Potency entry in assay [1], in assay [2], in assay [3], in assay [4], in assay [5] and in assay [6] was “inactive” each time.
On to `CC(=O)OC[C@H]1O[C@@](COC(C)=O)(O[C@H]2O[C@H](COC(C)=O)[C@@H](OC(C)=O)[C@H](OC(C)=O)[C@H]2OC(C)=O)[C@@H](OC(C)=O)[C@@H]1OC(C)=O`, for which the Potency entry in assay [1], in assay [2], in assay [3], in assay [4], in assay [5] and in assay [6] was “inactive” each time.
Consider `CCCCCC(C)=O`, for which the Potency entry in assay [1], in assay [2], in assay [3], in assay [4], in assay [5] and in assay [6] was “inactive” in each case.
As to `O=C(c1ccccc1)c1ccc(O)c(O)c1O`, the Potency result in assay [1], in assay [5] and in assay [6] was “inactive” in each case. Further, the Potency in assay [3] and in assay [4] was 61.1 µM (active) in each case.
For the compound `CC1(C)[C@@H](O[C@H]2O[C@H](C(=O)O)[C@@H](O)[C@H](O)[C@H]2O[C@@H]2O[C@H](C(=O)O)[C@@H](O)[C@H](O)[C@H]2O)CC[C@]2(C)[C@H]3C(=O)C=C4[C@@H]5C[C@@](C)(C(=O)O)CC[C@]5(C)CC[C@@]4(C)[C@]3(C)CC[C@@H]12`, the Potency entry in assay [1], in assay [2], in assay [3], in assay [4], in assay [5] and in assay [6] was “inactive” throughout.
For `OC1CCCCC1`, the Potency entry in assay [1], in assay [2], in assay [3], in assay [4], in assay [5] and in assay [6] was “inactive” throughout.
`CC(C)c1ccc(C(C)C)cc1`: the Potency result in assay [1], in assay [2], in assay [3], in assay [4], in assay [5] and in assay [6] was “inactive” in each case.
Regarding `COc1c(Cl)ccc(Cl)c1C(=O)O`, the Potency entry in assay [1], in assay [2], in assay [3], in assay [4], in assay [5] and in assay [6] was “inactive” in each case.
In the case of `Cc1ccc(C)c(S(=O)(=O)O)c1`, the Potency entry in assay [1], in assay [2], in assay [3], in assay [4], in assay [5] and in assay [6] was “inactive” throughout.
On to `Cc1ncc(CO)c(CO)c1O`, for which the Potency entry in assay [1], in assay [2], in assay [3], in assay [4], in assay [5] and in assay [6] was “inactive” throughout.
As for `CCCCCCCCO`, the Potency result in assay [1], in assay [2], in assay [3], in assay [4], in assay [5] and in assay [6] was “inactive” throughout.
Take `CCCCCCCCCCCC(=O)N(C)CC(=O)O`: the Potency result in assay [1] and in assay [6] was “inactive” in each case. The Potency in assay [3] and in assay [4] was 66.4 µM (active) in each case. In addition, the activity, negative = cytotoxicity in assay [3] is 3.78% [at 8.53 µM] (inactive). The activity change, negative = cytotoxicity was -12.4% [at 8.55 µM] (inactive) in assay [4] and 1.79% [at 7.04 µM] (inactive) in assay [5].
On to `Cc1ccncc1`, for which the Potency entry in assay [1], in assay [2], in assay [3], in assay [4], in assay [5] and in assay [6] was “inactive” in each case.
With `Cc1ccc(Cl)cc1`, the Potency result in assay [1], in assay [2], in assay [3], in assay [4], in assay [5] and in assay [6] was “inactive” in each case.
Regarding `CC(COCC(C)OC(=O)c1ccccc1)OC(=O)c1ccccc1` (configuration not stated), the Potency result in assay [1], in assay [3], in assay [5] and in assay [6] was “inactive” each time. For the same compound, the Potency in assay [4] was 61.1 µM (active).
Turning to `Brc1ccc(Oc2ccc(Br)cc2)cc1`, the Potency result in assay [1], in assay [2], in assay [3], in assay [4], in assay [5] and in assay [6] was “inactive” in each case.
Turning to `Cc1ccc([N+](=O)[O-])cc1N`, the Potency result in assay [1], in assay [2], in assay [3], in assay [4], in assay [5] and in assay [6] was “inactive” in each case.
